Among the data in PubChem BioAssay (EPA / NIEHS) are outcome and AC50 values, retold here.

Active and inactive are the calls of the source. Rule for the calls: active = hit-call score of the fitted dose curve at least 0.9, where 1 is the maximum; inactive = score below 0.9.

A short description of assay [1]: ATG_CRE_CIS: Attagene CIS-FACTORIAL HepG2 Assay for human cAMP Responsive Element (CRE) binding protein 3 (AID 2282926). Particulars: HepG2 CRE cis-reporter, Attagene multiplexed mRNA; actives raise or lower the signal. An outline of the steps: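 Transfected HepG2 were treated for 24 hours, then RNA was extracted and reporter cDNA amplified with sequence-specific primers. Labelled fragments were separated by capillary electrophoresis, and the CRE signal was fitted bidirectionally with DMSO as baseline.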

Assay [2] concerns the target CCAAT/enhancer-binding protein beta (Homo sapiens) (UniProt P17676). Nature of the assay: ATG_C_EBP_CIS: Attagene CIS-FACTORIAL HepG2 Assay for human CCAAT/Enhancer Binding Protein (C/EBP) beta (AID 2282927). The settings on record: HepG2 Attagene cis-factorial transcription factor reporter; actives raise or lower the signal. An outline of the steps: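 Following a 24 h incubation with test chemical, transfected HepG2 cells yielded RNA whose reporter transcripts were quantified by RT-PCR and fluorescent capillary electrophoresis, with DMSO serving as baseline for bidirectional fitting.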

Assay [3] can be described thus: ATG_CMV_CIS: Attagene CIS-FACTORIAL HepG2 Assay for human CMV (Internal Marker) (AID 2282928).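 Note: endpoint acts as a background internal control marker rather than a target.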 Particulars: HepG2 CMV promoter reporter, transcription factor profiling; actives raise or lower the signal. An outline of the steps: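 After transient transfection of HepG2 with reporter transcription units driven by cis-regulatory promoters, cells receive test chemical for 24 h. Labeled reporter amplicons, digested with HpaI, are sized and quantified by capillary electrophoresis against DMSO.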

Assay [4] can be described thus: ATG_DR4_LXR_CIS: Attagene CIS-FACTORIAL HepG2 Assay for human Liver X Receptor (LXR), DR4 submotif (AID 2282929). Particulars: HepG2 Attagene DR4 cis-reporter, mRNA transcription; actives raise or lower the signal. An outline of the steps:
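Measures endogenous transcription factor activity via a DR4-driven reporter transcript in human HepG2 cells. Compounds incubated 24 h; mRNA quantified by RT-PCR and capillary electrophoresis, analysed as gain or loss of signal versus DMSO.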

Assay [5] addresses Aryl hydrocarbon receptor (Homo sapiens) (UniProt P35869). Kind of assay: ATG_Ahr_CIS: Attagene CIS-FACTORIAL HepG2 Assay for human Aryl Hydrocarbon Receptor (Ahr) (AID 2282930). Particulars: HepG2 AhR cis-factorial reporter transcription; actives raise or lower the signal. An outline of the steps:
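Values derive from bidirectional fitting against DMSO negative control. Underlying signal: cis-element reporter mRNA in transiently transfected HepG2, harvested 24 h post-dose and measured by RT-PCR plus capillary electrophoresis.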

Assay [6] in a line: ATG_AP_1_CIS: Attagene CIS-FACTORIAL HepG2 Assay for human Activator Protein 1 (AP-1) (AID 2282931). The settings on record: HepG2 Attagene cis-factorial AP-1 reporter mRNA; actives raise or lower the signal. An outline of the steps:
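Bidirectional concentration-response fitting against DMSO controls. Underlying signal: reporter mRNA from cis-promoter constructs in transiently transfected HepG2, measured after 24 h by RT-PCR and capillary electrophoresis.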

Assay [7] in a line: ATG_AP_2_CIS: Attagene CIS-FACTORIAL HepG2 Assay for human Activator Protein 2 (AP-2) (AID 2282932). Particulars: HepG2 AP-2 cis-reporter, Attagene transcription factor profiling; actives raise or lower the signal. An outline of the steps: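 HepG2 cells were transiently transfected with multiple cis-promoter reporter transcription units and dosed for 24 h. Reporter mRNA was measured by RT-PCR with capillary electrophoresis fluorescence; bidirectional fits relative to DMSO baseline.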

Assay [8] is described as follows: ATG_BRE_CIS: Attagene CIS-FACTORIAL HepG2 Assay for human Bone Morphogenetic Protein (BMP) Response Element (BRE) (AID 2282933). The settings on record: HepG2 BMP response element reporter, Attagene transcription factor profiling; actives raise or lower the signal. An outline of the steps:
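After a 24 h chemical treatment, transiently transfected HepG2 cells were lysed for RNA; reporter transcripts were quantified by fluorescent RT-PCR and capillary electrophoresis, normalised to DMSO.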

The target of assay [9] is Retinoic acid receptor alpha (Homo sapiens) (UniProt P10276). Nature of the assay: ATG_DR5_RAR_CIS: Attagene CIS-FACTORIAL HepG2 Assay for human Retinoic Acid Receptor Alpha (RARE), DR5 submotif (AID 2282934).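 For AC50: reporter responds to endogenous RAR alpha beta and gamma in HepG2 not RARA alone.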 Particulars: HepG2 Attagene cis-factorial RARE DR5 reporter, mRNA; actives raise or lower the signal. An outline of the steps: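 Endpoint fitted in both directions relative to DMSO as negative control. It reflects DR5 cis-element reporter mRNA induction in transiently transfected HepG2 cells, measured 24 h after dosing through RT-PCR and fluorescent capillary electrophoresis.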
Chain of Retinoic acid receptor alpha (Homo sapiens) (P10276 whole entry, looked up): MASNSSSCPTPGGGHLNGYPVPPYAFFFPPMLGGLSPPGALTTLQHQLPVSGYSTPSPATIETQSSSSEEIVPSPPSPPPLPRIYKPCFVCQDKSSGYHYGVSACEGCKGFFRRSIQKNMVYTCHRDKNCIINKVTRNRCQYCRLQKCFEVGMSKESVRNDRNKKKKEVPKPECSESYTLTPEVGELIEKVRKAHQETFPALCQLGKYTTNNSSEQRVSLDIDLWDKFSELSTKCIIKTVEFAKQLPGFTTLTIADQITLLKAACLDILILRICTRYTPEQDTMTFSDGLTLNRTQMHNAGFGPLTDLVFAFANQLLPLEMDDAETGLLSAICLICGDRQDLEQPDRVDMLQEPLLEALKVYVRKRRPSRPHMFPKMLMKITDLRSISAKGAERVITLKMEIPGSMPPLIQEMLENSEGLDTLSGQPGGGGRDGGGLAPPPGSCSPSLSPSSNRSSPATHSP

Assay [10] has as its target Transcription factor E2F1 (Homo sapiens) (UniProt Q01094). Nature of the assay: ATG_E2F_CIS: Attagene CIS-FACTORIAL HepG2 Assay for human E2F Transcription Factor 1 (AID 2282935). Particulars: HepG2 Attagene cis-reporter, E2F reporter RNA transcripts; actives raise or lower the signal. An outline of the steps: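 HepG2 cells transiently transfected with multiplexed cis-element reporter units, dosed for 24 h. Reporter mRNA measured by RT-PCR, 6-FAM primer-extension labeling, HpaI digestion and capillary electrophoresis; bidirectional fit versus DMSO baseline.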

The nature of assay [11]: ATG_M_61_CIS: Attagene CIS-FACTORIAL HepG2 Assay for M61 Transcription Factor (Internal Marker) (AID 2282937). Particulars: HepG2 Attagene CIS-FACTORIAL M61 internal marker reporter; actives raise or lower the signal. An outline of the steps: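 Fluorescence from labelled cDNA fragments, separated by capillary electrophoresis, quantifies reporter induction. HepG2 cells bearing transiently transfected cis-promoter MRTUs were incubated with test chemical for 24 h; DMSO defined baseline for gain/loss fitting.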

The nature of assay [12]: ATG_EGR_CIS: Attagene CIS-FACTORIAL HepG2 Assay for human Early Growth Response 1 (EGR1) (AID 2282938). Particulars: HepG2 Attagene CIS-FACTORIAL EGR reporter mRNA; actives raise or lower the signal. An outline of the steps:
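Cell-based multiplex transcription assay: HepG2 carrying transfected cis-element reporter units, 24 h chemical treatment. Fluorescence from capillary electrophoresis of RT-PCR products gives mRNA levels; fitting is bidirectional relative to DMSO.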

A short description of assay [13]: ATG_M_19_CIS: Attagene CIS-FACTORIAL HepG2 Assay for M19 Transcription Factor (Internal Marker) (AID 2282939). Particulars: HepG2 Attagene CIS-FACTORIAL M19 internal marker reporter; actives raise or lower the signal. An outline of the steps: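 In this multiplexed cell assay, transiently transfected HepG2 reporter units report endogenous transcription-factor activity; after 24 hours of treatment, labelled reporter cDNA fragments are quantified by capillary electrophoresis and fitted bidirectionally against DMSO.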

Assay [14] can be described thus: ATG_Ets_CIS: Attagene CIS-FACTORIAL HepG2 Assay for human Erythroblast Transformation Specific (ETS) (AID 2282941). The settings on record: HepG2 ETS cis-reporter transcription, actives raise or lower the signal. An outline of the steps:
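Human HepG2 hepatoma cells were transiently transfected with promoter-driven reporter constructs and treated for 24 hours. Reporter transcripts were quantified by RT-PCR with fluorescent primer extension; bidirectional curve fitting used DMSO as reference.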

Assay [15] addresses Hepatocyte nuclear factor 3-beta (Homo sapiens) (UniProt Q9Y261). Nature of the assay: ATG_FoxA2_CIS: Attagene CIS-FACTORIAL HepG2 Assay for human Forkhead box A2 (FOXA2) (AID 2282942). The settings on record: HepG2 cis-reporter transcription factor activity, 24 h; actives raise or lower the signal. An outline of the steps: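 In transiently transfected human HepG2 cells, promoter-driven reporter mRNA levels after 24 h chemical exposure are determined via RT-PCR with capillary electrophoresis. DMSO serves as baseline for bidirectional fitting.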

Assay [16] can be described thus: ATG_FoxO_CIS: Attagene CIS-FACTORIAL HepG2 Assay for human Forkhead box O (FoxO) (AID 2282943). Particulars: HepG2 Attagene cis-reporter, FoxO element, mRNA; actives raise or lower the signal. An outline of the steps:
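Values reflect reporter mRNA induction or loss in HepG2 cells 24 h post-dosing, fitted bidirectionally with DMSO as negative control and baseline. Detection used RT-PCR and fluorescence capillary electrophoresis.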

A short description of assay [17]: ATG_GATA_CIS: Attagene CIS-FACTORIAL HepG2 Assay for human GATA Binding Protein (AID 2282944). Particulars: HepG2 GATA cis-element reporter, Attagene multiplex mRNA; actives raise or lower the signal. An outline of the steps:
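Measures endogenous transcription factor-driven reporter mRNA in HepG2 cells transiently carrying cis-regulated constructs. 24 h dosing; RNA via oligo(dT) reverse transcription, PCR, HpaI digestion, capillary electrophoresis; fitted relative to DMSO.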

The nature of assay [18]: ATG_GLI_CIS: Attagene CIS-FACTORIAL HepG2 Assay for human Zinc Finger Protein GLI1 (AID 2282945). Particulars: HepG2, Attagene cis-factorial reporter mRNA, GLI element; actives raise or lower the signal. An outline of the steps:
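HepG2 cells transiently transfected with cis-promoter multiplexed reporter units report endogenous transcription factor activity. After 24 h chemical exposure, reporter mRNA was quantified by RT-PCR, 6-FAM labelling, HpaI digestion and capillary electrophoresis, with bidirectional fitting against DMSO.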

Assay [19] in a line: ATG_E_Box_CIS: Attagene CIS-FACTORIAL HepG2 Assay for human Enhancer Box (E-box) (AID 2282936). The settings on record: HepG2 E-box cis-reporter transcription, actives raise or lower the signal. An outline of the steps:
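HepG2 cells transiently transfected with multiplexed cis-element reporter units sensing endogenous transcription factor activity; 24 h compound exposure. Reporter mRNA measured by RT-PCR, 6-FAM primer extension, HpaI digestion and capillary electrophoresis; bidirectional fit versus DMSO.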

Assay [20] addresses Bile acid receptor (Homo sapiens) (UniProt Q96RI1). Kind of assay: ATG_IR1_CIS: Attagene CIS-FACTORIAL HepG2 Assay for human Nuclear Receptor Subfamily 1 Group H Member 4 (NR1H4), IR1 submotif (AID 2282946). The settings on record: IR1 reporter transcription, actives raise or lower the signal. An outline of the steps:
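Transient MRTU transfection, HepG2; 24 h dosing; RNA → RT-PCR → 6-FAM primer extension → HpaI digest → capillary electrophoresis fluorescence. Gain/loss of signal fitted relative to DMSO.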

Chain of Transcription factor E2F1 (Homo sapiens) (Q01094 whole entry, looked up): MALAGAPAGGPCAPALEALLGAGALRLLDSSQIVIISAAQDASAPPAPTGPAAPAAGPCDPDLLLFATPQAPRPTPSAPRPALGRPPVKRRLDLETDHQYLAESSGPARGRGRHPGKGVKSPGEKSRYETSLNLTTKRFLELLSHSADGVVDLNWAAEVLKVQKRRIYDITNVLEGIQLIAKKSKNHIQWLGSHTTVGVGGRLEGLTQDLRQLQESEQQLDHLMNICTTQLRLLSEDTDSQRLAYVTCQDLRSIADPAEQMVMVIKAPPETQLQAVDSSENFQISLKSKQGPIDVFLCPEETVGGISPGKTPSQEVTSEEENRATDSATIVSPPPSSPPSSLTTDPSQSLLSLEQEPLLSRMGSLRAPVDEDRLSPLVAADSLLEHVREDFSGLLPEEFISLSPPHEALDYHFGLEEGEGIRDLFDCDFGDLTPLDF
Chain of CCAAT/enhancer-binding protein beta (Homo sapiens) (P17676 whole entry, looked up): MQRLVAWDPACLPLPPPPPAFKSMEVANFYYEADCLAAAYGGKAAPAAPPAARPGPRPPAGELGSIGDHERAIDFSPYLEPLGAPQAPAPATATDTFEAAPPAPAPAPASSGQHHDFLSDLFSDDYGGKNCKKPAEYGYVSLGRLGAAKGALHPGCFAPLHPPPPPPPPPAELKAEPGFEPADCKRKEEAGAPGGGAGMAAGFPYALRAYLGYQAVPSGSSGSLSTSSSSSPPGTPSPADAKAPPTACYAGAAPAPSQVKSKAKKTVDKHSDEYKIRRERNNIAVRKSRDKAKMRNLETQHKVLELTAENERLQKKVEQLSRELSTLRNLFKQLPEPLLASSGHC
Chain of Hepatocyte nuclear factor 3-beta (Homo sapiens) (Q9Y261 whole entry, looked up): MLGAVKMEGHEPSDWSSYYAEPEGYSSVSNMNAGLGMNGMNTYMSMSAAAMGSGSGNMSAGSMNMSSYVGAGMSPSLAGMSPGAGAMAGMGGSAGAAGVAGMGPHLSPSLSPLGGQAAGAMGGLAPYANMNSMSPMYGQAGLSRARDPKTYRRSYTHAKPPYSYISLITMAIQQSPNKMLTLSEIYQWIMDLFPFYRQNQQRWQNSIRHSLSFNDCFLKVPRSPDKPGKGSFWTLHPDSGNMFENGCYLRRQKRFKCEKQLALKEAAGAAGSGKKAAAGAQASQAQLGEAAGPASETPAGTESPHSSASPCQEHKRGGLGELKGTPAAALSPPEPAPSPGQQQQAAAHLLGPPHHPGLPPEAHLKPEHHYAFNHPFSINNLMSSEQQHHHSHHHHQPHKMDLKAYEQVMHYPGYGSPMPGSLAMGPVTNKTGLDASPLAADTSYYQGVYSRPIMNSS
Chain of Aryl hydrocarbon receptor (Homo sapiens) (P35869 whole entry, looked up): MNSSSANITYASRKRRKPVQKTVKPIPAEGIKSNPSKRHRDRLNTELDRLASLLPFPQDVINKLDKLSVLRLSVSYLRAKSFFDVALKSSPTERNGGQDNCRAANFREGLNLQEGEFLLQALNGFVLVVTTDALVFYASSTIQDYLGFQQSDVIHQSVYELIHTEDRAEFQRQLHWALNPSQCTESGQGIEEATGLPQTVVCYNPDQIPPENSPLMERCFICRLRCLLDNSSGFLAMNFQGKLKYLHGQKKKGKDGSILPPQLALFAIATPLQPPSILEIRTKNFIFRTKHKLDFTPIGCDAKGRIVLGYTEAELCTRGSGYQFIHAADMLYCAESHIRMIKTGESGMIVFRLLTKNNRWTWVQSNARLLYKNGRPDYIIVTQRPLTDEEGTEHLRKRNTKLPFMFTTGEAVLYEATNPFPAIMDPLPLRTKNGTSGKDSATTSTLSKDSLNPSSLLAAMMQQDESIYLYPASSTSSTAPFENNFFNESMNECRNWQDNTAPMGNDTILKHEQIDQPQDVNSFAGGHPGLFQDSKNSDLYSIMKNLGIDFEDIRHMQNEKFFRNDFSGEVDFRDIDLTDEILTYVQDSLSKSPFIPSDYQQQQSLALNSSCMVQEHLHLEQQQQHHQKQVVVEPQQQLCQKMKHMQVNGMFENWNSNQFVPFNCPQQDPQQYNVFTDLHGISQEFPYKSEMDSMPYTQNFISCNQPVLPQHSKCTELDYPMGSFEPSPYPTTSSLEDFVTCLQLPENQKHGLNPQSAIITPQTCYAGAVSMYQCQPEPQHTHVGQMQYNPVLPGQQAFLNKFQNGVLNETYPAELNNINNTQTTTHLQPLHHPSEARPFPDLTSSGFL
Chain of Bile acid receptor (Homo sapiens) (Q96RI1 whole entry, looked up): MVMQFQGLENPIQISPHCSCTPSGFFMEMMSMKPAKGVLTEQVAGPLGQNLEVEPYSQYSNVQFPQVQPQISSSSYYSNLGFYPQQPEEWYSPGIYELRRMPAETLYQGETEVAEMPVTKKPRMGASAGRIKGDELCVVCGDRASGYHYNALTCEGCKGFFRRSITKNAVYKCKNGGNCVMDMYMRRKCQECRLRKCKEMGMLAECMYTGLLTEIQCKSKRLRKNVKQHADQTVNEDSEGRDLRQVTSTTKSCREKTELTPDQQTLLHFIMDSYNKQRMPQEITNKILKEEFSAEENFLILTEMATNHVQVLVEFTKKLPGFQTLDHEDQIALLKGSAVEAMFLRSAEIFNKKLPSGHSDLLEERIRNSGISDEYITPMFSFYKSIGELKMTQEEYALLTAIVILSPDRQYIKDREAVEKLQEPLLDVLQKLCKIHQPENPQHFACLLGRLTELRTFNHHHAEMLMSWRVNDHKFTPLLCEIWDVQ

`CC(=NC#N)N(C)Cc1ccc(Cl)nc1`: the call in [1], in [2], in assay [3], in [4], in assay [5] and in assay [6] was inactive. Further, the call in assay [7], in assay [8], in assay [9], in assay [10], in [11] and in assay [12] was inactive. Besides, the molecule was classed as inactive in assay [13], in assay [14], in [15], in assay [16], in assay [17] and in [18].

Turning to `Nc1nc(N)nc(NC2CC2)n1`, the molecule was classed as inactive in [1], in [2], in assay [3], in assay [4], in [5] and in assay [6]. The molecule was classed as inactive in assay [7], in [8], in [9], in assay [10], in [19] and in assay [11]. Besides, the call in assay [12], in [13], in assay [14], in [15], in [16] and in assay [17] was inactive. The outcome in [18] and in assay [20] was inactive.

For orientation: AC50 means the concentration giving half of the maximal activity seen. For the molecule `C#CCC1=C(C)C(OC(=O)C2C(C=C(C)C)C2(C)C)CC1=O` (configuration not stated), the AC50 in assay [1] is 27.1 µM (active); in assay [2], 21.7 µM (active); in assay [4], 50 µM (active); in [5], 78.6 µM (active); in [6], 37.1 µM (active); in assay [7], 74.9 µM (active). Also, the AC50 in [8] is 9.01 µM (active); in assay [9] it was 9.92 µM (active); in [12], 50 µM (active); in assay [16] it was 90.3 µM (active); in assay [17] it was 77.1 µM (active); in [18], 73.2 µM (active). Besides, the call in assay [3], in assay [10], in assay [11], in assay [13], in assay [14] and in assay [15] was inactive. Also, in [20], the call was inactive.
